Reference: PubChem BioAssay (NCI)
The panel holds about 83,000 compounds, 20% with a hit somewhere; the sample as a whole holds those more often.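 Single-dose data. Exposure time 48 hours. Values below 10 considered active.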 Unmarked numbers belong to inactive results. Activity calls are given as the source filed them.

Tests used:
Experiment in all cases: NCI-60 one-dose screen, 48 h (100 = growth as untreated, 0 = no growth, -100 = all killed)
Settings in all cases: 10 µM unless noted
SK-MEL-2 melanoma = system: SK-MEL-2 melanoma
EKVX NSCLC = system: EKVX NSCLC
SN12C renal = system: SN12C renal
UO-31 renal = system: UO-31 renal
TK-10 renal = system: TK-10 renal
ACHN renal = system: ACHN renal
CAKI-1 renal = system: CAKI-1 renal
A498 renal = system: A498 renal
MOLT-4 leukemia = system: MOLT-4 leukemia
CCRF-CEM leukemia = system: CCRF-CEM leukemia

Row | Structure (SMILES) | growth (SK-MEL-2 melanoma) | growth (EKVX NSCLC) | growth (SN12C renal) | growth (UO-31 renal) | growth (TK-10 renal) | growth (ACHN renal) | growth (CAKI-1 renal) | growth (A498 renal) | growth (MOLT-4 leukemia) | growth (CCRF-CEM leukemia)
1 | CC1(C)CC[C@]2(C(=O)N3CCOCC3)CC[C@]3(C)C(=CC[C@@H]4[C@@]5(C)CC[C@H](OC(=O)c6cccnc6)C(C)(C)[C@@H]5CC[C@]43C)[C@@H]2C1 | 84.4% | 88.2% | 74.4% | 62.9% | 83% | 45.3% | 40.1% | 70.3% | 49% | 
2 | C=C(C)[C@@H]1CC[C@]2(C(=O)NC3CCCCC3)CC[C@]3(C)[C@H](CC[C@@H]4[C@@]5(C)CCC(=O)C(C)(C)[C@@H]5CC[C@]43C)[C@@H]12 | 95% | 93.9% | 86% | 76.1% | 95.2% | 99.8% | 76.6% | 83.3% | 88% | 
3 | N#Cc1c(N)nn(C(=O)c2ccc(NC(=O)c3ccccn3)cc2)c1-c1ccc(Cl)cc1 | 79.3% | 49.2% | 35% | 54.3% | 24.6% | 12.9% | 26% | 51.1% | 52.9% | 
4 | COc1nc2c(c(=O)n1C)CN(c1ccccc1)C(=O)CN2C | 69.6% [100 µM] | 58.2% [100 µM] | 51.3% [100 µM] | 26% [100 µM] | 52.3% [100 µM] | 46.4% [100 µM] | 61.7% [100 µM] | 61% [100 µM] | 40.6% [100 µM] | 
5 | N=C1C(c2nc(-c3ccc(Br)cc3)cs2)=C(O)CN1Cc1cccnc1 | 111% | 71.7% | 69.7% | -6.45% (active) | 60.1% | 61.5% | 57.1% | 86.8% | 68.5% | 
6 | CC(C)Sc1nc(NNC(N)=S)c(C#N)c(-c2ccc(F)cc2)n1 | 103% | 96.7% | 96.1% | 79.7% | 96.3% | 94.3% | 88.8% | 61.7% | 95.7% | 93.2%
7 | COC(=O)c1c2c(c(C)[n+]([O-])c1C)C(=O)C(NCc1ccc(F)c(Cl)c1)=CC2=O | 29.4% | 37.8% | -0.149% (active) | 41.7% | 58.8% | 30.9% | 34% | 78% | -19.2% (active) | 
8 | CC(CN1CCCCC1)C(=O)c1ccccc1 (centres undefined) | 102% | 104% | 105% | 92.4% | 96.7% | 107% | 101% | 84% | 106% | 
9 | O=c1cc(C2NNC(=S)N2)c2ccc3ccccc3c2o1 (centres undefined) | 106% | 64.5% | 100% | 70.6% | 126% | 94.7% | 85.1% | 88.1% | 102% | 
10 | O=C1OC(c2nc3ccccc3s2)=C/C1=C\c1ccc(O)cc1 | 110% | 102% | 93.9% | 75.8% | 114% | 99.5% | 85.4% | 108% | 102% | 
11 | CN1CCN(C(=O)c2c3c(n4ccccc24)C(=O)c2ncccc2C3=O)CC1 | 80% | 91.5% | 45% | 35.2% | 89.3% | 32% | 35.7% | 51.5% | 103% | 
12 | CCOC(=O)c1c2c(n3ccc(NC(=O)OC(C)(C)C)cc13)C(=O)c1ncccc1C2=O | 9.26% (active) | -39.8% (active) | -31% (active) | -76.4% (active) | 6.15% (active) | -41% (active) | -3.67% (active) | -0.0751% (active) | 7.38% (active) | 
13 | CC1=NOC(=O)/C1=C\c1ccc(O)cc1 | 113% | 104% | 101% | 85.7% | 102% | 101% | 95.4% | 86.7% | 102% | 94.1%
